Laboratory results: PubChem BioAssay AID652141 (The Scripps Research Institute Molecular Screening Center, 2013)
Out of some 5,600 compounds screened, about 4,500 (80%) were called active. The set was probably picked from earlier hits. The list is a sample of the results. A number with no mark means an inactive call. Cut-off read from the data, not from the text of the source: active = inhibition above about 10%; inactive = the rest.

Assay: GDH-TPI coupling enzyme inhibitors, artefact control for M. tuberculosis FBA inhibitor project, biochemical, fluorescence, high throughput (AID 652141)
Conditions: GDH-TPI coupled enzyme counterscreen, at 1 µM, hits give high values

Row | Compound | inhibition
1 | CCCC1OC23CCCCC2C(C#N)(C#N)C1(C#N)C(=N)O3 (stereo unspecified) | -5.15%
2 | COc1ccc2oc(=O)c(C(=O)N3CCCC3)cc2c1 | 99.7% (active)
3 | CCOc1ccc(-c2nnc(-c3ccco3)o2)cc1 | 65% (active)
4 | O=C(Nc1ccc(-c2nnc(-c3ccccc3)o2)cc1)C1CCCO1 (stereo unspecified) | -0.52%
5 | CN1CCN(CCCNC(=O)c2ccc(/C=C3\Oc4ccccc4N(Cc4ccc(Cl)cc4)C3=O)cc2)CC1 | -4.56%
6 | Cc1cc(C)c2c(n1)nn1c(-n3ccnc3)cc(C)nc21 | -4.63%
7 | COc1ccc(CNC(=O)c2c[nH]c3c(OC)cc(OC)cc3c2=O)cc1 | -3.81%
8 | CCOc1c2ccc(C(=O)NCc3ccc4c(c3)OCO4)cc2nn1C | 68.1% (active)
9 | COCc1cc(=O)n2[nH]c(C)c(-c3ccccc3)c2n1 | 39.7% (active)
10 | COc1ccc(-c2ccc(C(=O)NCCN3CCOCC3)c3occc23)c(C)c1 | 56.7% (active)
11 | CCCN(C(=O)CSc1nnc(N)s1)c1c(N)n(Cc2ccccc2)c(=O)[nH]c1=O | 48% (active)
12 | CC12CCC(C(=O)N3CCN(c4ncccn4)CC3)(c3nc4ccccc4nc31)C2(C)C (stereo unspecified) | 143% (active)
13 | COc1ccc(-c2cc(C(=O)N(C)Cc3ccccc3)c3ccccc3n2)cc1 | -2.5%
14 | CN1c2ccc(C=O)c3c(C=O)ccc(c23)N(C)C1(C)C | 19.9% (active)
15 | Cc1c(Cc2ccccc2)c(=O)oc2cc(OCC(N)=O)ccc12 | 899% [above what the read-out allows, likely interference] (active)
16 | Cc1ccc(-c2nc(C#N)c(NCCCn3ccnc3)o2)cc1 | 34.1% (active)
17 | CCN(C(=O)COC(=O)c1ccc(COc2ccc3c(C)cc(=O)oc3c2)cc1)C1CCS(=O)(=O)C1 (stereo unspecified) | -0.6%
18 | CN(C)Cc1c(O)ccc2c(=O)c(-c3ccccc3Cl)coc12 | 3.78%
19 | COc1ccc(-c2oc3ncnc(NCCCO)c3c2-c2ccc(OC)cc2)cc1 | 39.6% (active)
20 | CC(C)(C)Nc1c(-c2cccs2)nc2ccccn12 | 114% (active)
21 | COc1ccc(C2NC(=O)c3ccccc3N2)cc1 (stereo unspecified) | 122% (active)

Row | Compound | inhibition
22 | Cc1cc(NC(C)C)n2c(nc3ccccc32)c1C#N | 181% (active)
23 | CCOC(=O)c1[nH]c2ccc(OC)cc2c1NC(=O)CCN1CCN(Cc2ccccc2)CC1 | -6.9%
24 | CN(C)CCCNC(=O)c1ccc2[nH]c3ccccc3c2c1 | 96.7% (active)
25 | CCN(CC)CCCNC(=O)c1cc2c(=O)[nH]c3ccc(C)cc3c2s1 | 98.2% (active)
26 | C=CCn1c(N)c(C(=O)OCC(C)C)c2nc3ccccc3nc21 | 59.2% (active)
27 | CC[C@@H]1Cc2cc(O)ccc2C2=C1c1ccc(O)cc1C[C@H]2CC | 79.8% (active)
28 | COC(=O)COc1cc(C)cc2oc(=O)c3c(c12)CCCC3 | 105% (active)
29 | O=C(CCC(=O)N/N=C/c1ccc(Br)o1)N/N=C/c1ccc(Br)o1 | 88.2% (active)
30 | CN(CCNC(=O)c1cc2c(-c3ccccc3F)nn(C)c2s1)C1CCCCC1 | 183% (active)
31 | Cn1c(-c2ccco2)nc2cc3ccccc3cc21 | 36.5% (active)
32 | CC1(C)CC(=O)c2cc(OCC(=O)NCC3CCCO3)ccc2O1 (stereo unspecified) | -4.8%
33 | COc1ccc(C2CC(c3cccs3)=NN2c2ccc(F)cc2)cc1OC (stereo unspecified) | 71.1% (active)
34 | O=C(NCCN1CCOCC1)c1ccc2c(c1)N(Cc1ccc(Cl)cc1)CCS2 | 48.2% (active)
35 | COc1cc2nc(N3CCN(C(=O)[C@@H]4CCCO4)CC3)nc(N)c2cc1OC | 81.7% (active)
36 | CCOC(=O)N1CCN(C(=O)c2cc3c(ccc4ccccc43)oc2=O)CC1 | -8.26%
37 | COCCCn1c(C(=O)NC2CCCCC2)cc2c(=O)n3cccc(C)c3nc21 | 53.1% (active)
38 | COc1ccc2nc(-c3ccccn3)ccc2c1 | 93.8% (active)
39 | COc1cc(OC)cc(C(=O)Nc2ccc(-c3nc4ccccc4o3)c(O)c2)c1 | 135% (active)
40 | Nc1nc2n(n1)C(c1ccco1)CC(c1ccc(Cl)c(Cl)c1)N2 (stereo unspecified) | 199% (active)
41 | COCCCn1c(CCC(=O)O)ccc1-c1ccc(F)cc1 | 43.6% (active)
42 | CCCCn1c(-c2cccc(C)c2)nc2cc3[nH]c(=O)c(C(C)C)nc3cc21 | 33.5% (active)

Row | Compound | inhibition
43 | Cc1ccn2c(c1)nc(=O)c1cc(S(=O)(=O)N3CCC(C)CC3)ccc12 | -0.78%
44 | CCc1c(C)nc2cc(C)[nH]n2c1=O | 41.7% (active)
45 | CCCn1c(=O)c(-c2ccccc2)c(O)c2ccccc21 | 75.9% (active)
46 | c1ccc2c(NC3C4CC5CC(C4)CC3C5)nc(N3CCOCC3)nc2c1 (stereo unspecified) | 95.8% (active)
47 | CCCNC(=O)c1c(N)n(-c2ccc(S(N)(=O)=O)cc2)c2nc3ccccc3nc12 | 3.87%
48 | CCOC(=O)CSc1nc2c(c(=O)n(Cc3ccccc3Cl)c(=O)n2C)n1C | 28.5% (active)
49 | c1ccc(Cc2c(-c3ccco3)nc3c4ccccc4ccn23)cc1 | 95.6% (active)
50 | CC(Nc1nc(N2CCOCC2)nc2ccccc12)c1ccccc1 (stereo unspecified) | 31% (active)
51 | O=C(Nc1ncc2c(n1)-c1ccccc1OC2)c1ccc(Cl)cc1 | 82.3% (active)
52 | CCc1cc(=O)oc2cc(C)cc(OCC(=O)N3CCC[C@@H]3C(=O)O)c12 | 54.6% (active)
53 | CCN1CCN(C(=O)c2cc3cc4ccc(OC)cc4nc3s2)CC1 | 74.1% (active)
54 | CCCCN(CCCC)CC(O)Cn1c2ccccc2c(=O)c2ccccc21 (stereo unspecified) | 87.8% (active)
55 | Fc1ccc(N2N=C(c3cccs3)CC2c2ccco2)c(F)c1 (stereo unspecified) | -3.03%
56 | COc1nc(N=C(N)N)nc2c(C)cccc12 | 83.6% (active)
57 | CC(C)=NN1C(=O)c2ccccc2NC1(C)C | 121% (active)
58 | O=C(Nc1cccc2ccccc12)N1CCC2(CC1)OCCO2 | 93.7% (active)
59 | COCCCNC(=S)N(CCN(C)C)Cc1cc2cc3c(cc2[nH]c1=O)OCCO3 | 41% (active)
60 | Nc1ccccc1-c1nc2ccncc2[nH]1 | 0.69%
61 | COc1ccc(-n2cc(CNC3CCOCC3)c(-c3cccc(F)c3)n2)cc1 | 15.8% (active)
